This is part of a sample that, as a whole, favours compounds with a hit. Of some 83,000 tested, about 20% had one in any assay.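 Cell lines were cultured in 96-well plates, exposed to a single compound concentration, and assessed for percent growth 48 hours later.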 A number with no mark means an inactive call. Activity calls are given as the source filed them. How the source made its calls: active means growth percent below 10; inactive means the rest.
Experiments:
Assay in all cases: NCI-60 one-dose screen, 48 h (100 = growth as untreated, 0 = no growth, -100 = all killed)
Settings in all cases: 10 µM unless noted
NCI-H23 lung = system: NCI-H23 lung
NCI-H226 lung = system: NCI-H226 lung
NCI-H322M lung = system: NCI-H322M lung
HOP-62 NSCLC = system: HOP-62 NSCLC
NCI-H460 lung = system: NCI-H460 lung
HOP-92 NSCLC = system: HOP-92 NSCLC
NCI-H522 lung = system: NCI-H522 lung
A549/ATCC NSCLC = system: A549/ATCC NSCLC
786-0 renal = system: 786-0 renal
COLO 205 colon = system: COLO 205 colon
DU-145 prostate = system: DU-145 prostate
K-562 leukemia = system: K-562 leukemia
MALME-3M melanoma = system: MALME-3M melanoma
MDA-MB-231 breast = system: MDA-MB-231 breast
RXF 393 renal = system: RXF 393 renal
SF-268 CNS = system: SF-268 CNS
SF-295 CNS = system: SF-295 CNS
SF-539 CNS = system: SF-539 CNS
UACC-257 melanoma = system: UACC-257 melanoma
M14 melanoma = system: M14 melanoma

Compound | growth (NCI-H23 lung) | growth (NCI-H226 lung) | growth (NCI-H322M lung) | growth (HOP-62 NSCLC) | growth (NCI-H460 lung) | growth (HOP-92 NSCLC) | growth (NCI-H522 lung) | growth (A549/ATCC NSCLC) | growth (786-0 renal) | growth (COLO 205 colon) | growth (DU-145 prostate) | growth (K-562 leukemia) | growth (MALME-3M melanoma) | growth (MDA-MB-231 breast) | growth (RXF 393 renal) | growth (SF-268 CNS) | growth (SF-295 CNS) | growth (SF-539 CNS) | growth (UACC-257 melanoma) | growth (M14 melanoma)
Cc1cc(O)cc(-c2nn(C)cc2-c2cc(N3CCOCC3)nc(-c3cccnc3)n2)c1 | 56.1% | 36.7% | 59.7% | 49.3% | 12.4% | 6.01% (active) | 13.1% | 39.3% | 18.2% | 16.3% | 53.7% | 21.6% | 55.7% | 53.2% | 9.64% (active) | 44.8% | 14.9% | -12.8% (active) | 61.3% | 28.4%
Nc1cc(-c2ccc(Cl)cc2)nn1-c1nnc(/C=C/c2ccco2)c(=O)[nH]1 | 58.8% | 47.4% | 24.4% | 71.3% | 20.4% | 60.3% | 74.9% | 37.3% | 46.9% | 72.6% | 63.3% | 41.7% | 72.5% | 74.2% | 67.8% | 52.5% | 9.9% (active) | 55.4% | 69.6% | 57.4%
Cc1ccc(C(=O)c2ccc(CC(=O)N/N=C/c3cccc(O)c3O)n2C)cc1 | 45.4% | 69.1% | 54.4% | 49.9% | 8.65% (active) | 56.3% | 48.8% | 58.7% | 76.4% | 63% | 49.3% | 30.4% | 58.7% | 45.3% | 29.7% | 37.2% | 83.5% | 33.8% | 89.7% | 28.5%
C=C(C)[C@@H]1CC[C@]2(C)[C@H](C=CC3=C4C[C@@](C)(CO)CC[C@]4(C)CC[C@]32C)[C@@]1(C)CCCN | -37.1% (active) | 90.8% | -14.3% (active) | -54.9% (active) | -86.2% (active) | -52.9% (active) | -43.1% (active) | -62.2% (active) | -97.3% (active) | -64.4% (active) | -72.7% (active) | 0.273% (active) | -45.2% (active) | -75.7% (active) | -69.5% (active) | -55.8% (active) | 73.3% | -90% (active) | -60.4% (active) | -66.2% (active)
CC(C)(C)c1ccc(S(=O)(=O)Oc2ccc(-c3sc4cc(OS(=O)(=O)c5ccc(C(C)(C)C)cc5)ccc4c3C(=O)c3ccc(OCCN4CCCCC4)cc3)cc2)cc1 | 93.3% | 94.7% | 96.1% | 90.8% | 104% | 84.4% | 72% | 87.4% | 89% | 101% | 114% | 103% | 107% | 103% | 103% | 102% | 94.5% | 96.8% | 106% | 99.2%
CN(C)CCn1c(=O)c2ccccc2n2nc3ccccc3c12 | 87.3% | 84.8% | 85% | 90.9% | 70.4% | 99.6% | 97.4% | 61.2% | 93.9% | 57.2% | 101% | 86.5% | 92.4% | 90.8% | 74.3% | 98.6% | 75% | 87.9% | 105% | 92.1%
CCCCCCCCCCOC(=O)c1nn(C(C)=O)c2cc(C)c(C)cc12 | 96.3% | 87.8% | 107% | 94.5% | 101% | 68.5% | 75.1% | 83.8% | 94.6% | 102% | 106% | 95.2% | 104% | 105% | 104% | 102% | 96% | 97.6% | 96.3% | 90.7%
Cc1nc2sc(C(=O)Nc3ccccn3)c(N)c2cc1C(C)O (stereo not given) | 84.3% | 85.8% | 83.1% | 63.9% | 80.2% | 74.3% | 59.9% | 82% | 82.1% | 75.1% | 103% | 31.1% | 97.9% | 59.1% | 71.2% | 83.6% | 65.1% | 59.8% | 81.6% | 49.3%

Source: PubChem BioAssay (NCI)
